FMDV inh: antivirals against foot and mouth disease virus | FMDV antiviral cell-based qHTS | Potency, µM (titrated, usually from 57.9 µM), actives largely listed as inhibitors | 410,000 tested, 1.2% active | AID 1159524; calls by dose curve; tested in HEK293T cells; further: read-out not given here; nearly all actives have a fitted effect of over 45% in size
Marburg entry inh: blocks Marburg virus binding to or entry into cells; Potency, µM (highest dose often 37.8 µM), usual class: inhibitors; Marburg virus pseudotyped entry inhibition, cell reporter; 300,000 tested, 1.8% active; calls by dose curve; tested in HEK293 cells
Lassa entry inh: blocks Lassa virus binding to or entry into cells. AID 540256. Potency, µM (doses to about 37.9 µM), actives largely listed as inhibitors. 300,000 tested, 1.2% active. Lassa virus pseudotype entry inhibition, cell reporter; calls by dose curve; tested in HEK293 cells; further: nearly all actives have a fitted effect of over 50% in size
HCMV inh: human cytomegalovirus inhibition | activity change, negative = inhibition, % at 57.5 µM | AID 1259415 | HFF cells, HCMV-luciferase reporter, 72 h; active compounds read low | 410,000 tested, 4.5% active; in the data active means activity change below about -60%; inconclusive means no clear call, values can overlap the other calls; inactive means above about -39%
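Luciferase read-out from HCMV-luciferase-infected HFFs (MOI 1 PFU/cell) 72 h post infection at 37C; compounds added after 16 h cell attachment; activity normalized between buffer-only basal and Salinomycin (10uM) inhibitor controls.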
Hits are given with their value; i = inactive; ? = inconclusive; nt = not tested or not shown. This is a sample that favours compounds with a hit; in the whole collection about 6.2% have one here.

SMILES	FMDV inh	Marburg entry inh	Lassa entry inh	HCMV inh
Cc1ccc(C)c(N2CCN(C(=O)C3CCN(Cc4nc(-c5cccc(Cl)c5)oc4C)CC3)CC2)c1	20µM	?	i	i
COc1ccc(NC(=S)Nc2cccc([N+](=O)[O-])c2)cc1	i	?	i	-96
O=C(O)c1ccc(N/N=C/c2c(F)cccc2Cl)cc1	32µM	nt	nt	?
O=C(COC(=O)c1c2c(nc3ccccc13)CCCCC2)NCc1ccc2c(c1)OCO2	?	?	i	?
CC(=O)c1ccc(S(=O)(=O)N2CCN(CCOc3ccc(Br)cc3)CC2)cc1	18µM	nt	nt	?
CCOC(=O)c1cnc(SC)nc1Oc1cccc(NC(=O)c2ccc(Cl)cc2)c1	?	i	i	i
CCN(CC)C(=O)CSc1nc2cc3c(cc2c(=O)n1CCCCCC(=O)NCCc1ccc(OC)c(OC)c1)OCO3	i	nt	i	-82.5
Cc1ccc(-c2nnc(Nc3ccc(Br)cc3)c3ccccc23)cc1S(=O)(=O)N1CCN(C)CC1	i	nt	11µM	i
Cc1nn(C)c(C)c1CNC(=O)c1nn2c(c1Cl)NC(c1cccs1)CC2C(F)(F)F (stereo not given)	nt	?	i	-86
COc1ccc(Cl)cc1C(=O)Nc1ccc(S(=O)(=O)N2CCCC2)cc1	i	i	i	-102
FC(F)(F)c1cccc(Nc2nc3nonc3nc2Nc2ccc(Cl)cc2)c1	?	?	?	-98
CCOc1ccccc1NC(=O)c1cnc2n(c1=O)CCS2	i	i	i	i
COc1ccccc1N1CCN(Cc2ccc(O)c3ncccc23)CC1	?	?	10µM	-91
COc1cnc(-c2ccccn2)nc1Sc1ccc(C)cc1	i	6.3µM	?	-81
Cc1cc2cc(C)c3nnc(SCC(=O)NCc4ccco4)n3c2cc1C	nt	?	i	-79
COc1ccccc1Nc1nc(N2CCOCC2)nc(N2CCOCC2)n1	i	3.98µM	i	?
FC(F)(F)c1nnc2c(Sc3ccccc3)nc3ccc(Cl)cc3n12	?	?	?	-103
O=C(Nc1cc(S(=O)(=O)Nc2ccccc2Cl)ccc1O)c1cc2c(s1)CCCC2	i	nt	nt	i
COc1cccc(NC(=O)CSC2=Nc3ccccc3C3=NC(CC(=O)NCc4cccs4)C(=O)N23)c1 (stereo not given)	i	nt	i	i
CC1Cc2ccccc2N1C(=O)COC(=O)C1=COCCO1 (stereo not given)	i	i	i	i
C=CCn1c(SCC(=O)c2cc(C)n(C(C)COC)c2C)nc2sc(C)c(C)c2c1=O (stereo not given)	?	i	9.2µM	i
CC1CN(C(=O)CSc2nc(-c3ccccc3)cs2)CC(C)O1 (stereo not given)	i	?	i	?
C[C@@H]1CN([C@H](C)CO)C(=O)c2cc(NC(=O)Nc3ccc(F)cc3)ccc2O[C@@H](C)CCCCO[C@H]1CN(C)Cc1ccc(C(=O)O)cc1	i	nt	nt	i
O=c1ccsc2ccccc12	i	i	i	i
CC#CC[N+](C)(C)CCCCCCCCCCCC	13µM	10µM	?	-101
SMILES	FMDV inh	Marburg entry inh	Lassa entry inh	HCMV inh
O=[N+]([O-])c1cccc2ccc(N3CCOCC3)nc12	i	i	i	i
COC(=O)/C=C1\S/C(=N/NC(=O)c2ccccc2)NC1=O	i	i	i	i
CCOC(=O)c1c(C)n(-c2ccccc2)c2ccc(OC(=O)c3cccc(C)c3)cc12	i	nt	i	i
O=S(=O)(CCc1ccccc1)c1ccccc1	nt	i	nt	nt
C=CCc1ccccc1OCC(O)CN1CCN(CCN2C(=O)c3cccc4cccc(c34)C2=O)CC1 (stereo not given)	28µM	11µM	?	i
O=Cc1cn(-c2ccccc2)nc1-c1ccc(F)cc1	i	nt	nt	i
CC(C)OCCCNc1ncnc2c1[nH]c1ccccc12	18µM	?	?	-75
Cc1cccc(CSc2ccc(S(=O)(=O)N3CCCC3)cn2)c1	i	nt	nt	i
N#CCSc1nc(-c2ccccc2)cs1	i	i	i	-63
CC(=O)N1CCC(=NNc2nc3ccccc3[nH]2)CC1	i	?	i	i
O=C(NCc1ccc(Cl)cc1Cl)c1cccc(N2CCCS2(=O)=O)c1	i	i	i	i
CCN(CC)S(=O)(=O)c1ccc(N(C)C)c(NC(=O)C2CCCC2)c1	i	nt	nt	i
Cc1ccc(C(=O)N/N=C/c2nc3ccccc3n2C)cc1	nt	i	?	-66
Cc1cc(-n2[nH]c(C)c(C)c2=O)nc(-c2ccccc2O)n1	i	i	i	?
Cc1cc(N2CCC(C)CC2)nc(NCc2ccccc2)n1	i	?	18µM	-85
COC(=O)c1ccc2c(=O)n(CCCCCC(=O)O)c(=O)[nH]c2c1	25µM	i	i	i
NC(=S)N/N=C\c1ccccc1OCc1ccccc1	i	?	i	i

Compound activity from PubChem.
